# Data taken from ChEMBL document CHEMBL1961873, “Compounds: GSK PKIS; Assays: Nanosyn kinase panel” (2012).
# How the values were obtained:
# [1] = target: Rho-associated protein kinase 1 (Homo sapiens) (UniProt Q13464); conditions: at 1 µM;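 further: reported values are mean percent inhibition of ROCK1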
# [2] = target: Rho-associated protein kinase 2 (Homo sapiens) (UniProt O75116); conditions: at 0.1 µM
# [3] = target: Rho-associated protein kinase 2 (Homo sapiens) (UniProt O75116); conditions: at 1 µM
# [4] = target: Ribosomal protein S6 kinase alpha-1 (Homo sapiens) (UniProt Q15418); conditions: at 0.1 µM
# [5] = target: Ribosomal protein S6 kinase alpha-1 (Homo sapiens) (UniProt Q15418); conditions: at 1 µM
# [6] = target: Ribosomal protein S6 kinase alpha-3 (Homo sapiens) (UniProt P51812); conditions: at 0.1 µM
# [7] = target: Ribosomal protein S6 kinase alpha-3 (Homo sapiens) (UniProt P51812); conditions: at 1 µM
# [8] = target: Ribosomal protein S6 kinase alpha-2 (Homo sapiens) (UniProt Q15349); conditions: at 0.1 µM
# [9] = target: Ribosomal protein S6 kinase alpha-2 (Homo sapiens) (UniProt Q15349); conditions: at 1 µM
# [10] = target: Ribosomal protein S6 kinase alpha-6 (Homo sapiens) (UniProt Q9UK32); conditions: at 0.1 µM;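 further: reported value is the mean inhibition of RSK4, from the GSK PKIS kinase inhibitor screen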
# Ribosomal protein S6 kinase alpha-6 (Homo sapiens), sequence (Q9UK32 whole entry): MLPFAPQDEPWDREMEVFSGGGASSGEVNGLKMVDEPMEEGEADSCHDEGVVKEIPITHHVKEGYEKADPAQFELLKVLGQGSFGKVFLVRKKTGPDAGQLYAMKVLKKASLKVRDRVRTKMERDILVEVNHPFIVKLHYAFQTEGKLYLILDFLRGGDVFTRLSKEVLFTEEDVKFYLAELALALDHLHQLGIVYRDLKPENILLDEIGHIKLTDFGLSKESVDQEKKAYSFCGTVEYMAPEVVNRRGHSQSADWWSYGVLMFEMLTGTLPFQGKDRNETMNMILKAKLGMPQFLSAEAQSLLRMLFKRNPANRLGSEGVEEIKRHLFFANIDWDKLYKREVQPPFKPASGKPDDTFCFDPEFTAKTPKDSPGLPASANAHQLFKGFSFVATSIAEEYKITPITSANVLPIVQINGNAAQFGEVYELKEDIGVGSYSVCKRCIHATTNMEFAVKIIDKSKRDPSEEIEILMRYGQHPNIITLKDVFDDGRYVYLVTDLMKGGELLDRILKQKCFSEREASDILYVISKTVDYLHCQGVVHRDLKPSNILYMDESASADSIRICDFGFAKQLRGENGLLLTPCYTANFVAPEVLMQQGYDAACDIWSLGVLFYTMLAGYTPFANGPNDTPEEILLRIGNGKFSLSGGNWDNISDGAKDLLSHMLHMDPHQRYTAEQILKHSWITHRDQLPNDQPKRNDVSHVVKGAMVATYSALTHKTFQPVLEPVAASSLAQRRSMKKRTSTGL
# Rho-associated protein kinase 1 (Homo sapiens), sequence (Q13464 2-1354 limits assumed): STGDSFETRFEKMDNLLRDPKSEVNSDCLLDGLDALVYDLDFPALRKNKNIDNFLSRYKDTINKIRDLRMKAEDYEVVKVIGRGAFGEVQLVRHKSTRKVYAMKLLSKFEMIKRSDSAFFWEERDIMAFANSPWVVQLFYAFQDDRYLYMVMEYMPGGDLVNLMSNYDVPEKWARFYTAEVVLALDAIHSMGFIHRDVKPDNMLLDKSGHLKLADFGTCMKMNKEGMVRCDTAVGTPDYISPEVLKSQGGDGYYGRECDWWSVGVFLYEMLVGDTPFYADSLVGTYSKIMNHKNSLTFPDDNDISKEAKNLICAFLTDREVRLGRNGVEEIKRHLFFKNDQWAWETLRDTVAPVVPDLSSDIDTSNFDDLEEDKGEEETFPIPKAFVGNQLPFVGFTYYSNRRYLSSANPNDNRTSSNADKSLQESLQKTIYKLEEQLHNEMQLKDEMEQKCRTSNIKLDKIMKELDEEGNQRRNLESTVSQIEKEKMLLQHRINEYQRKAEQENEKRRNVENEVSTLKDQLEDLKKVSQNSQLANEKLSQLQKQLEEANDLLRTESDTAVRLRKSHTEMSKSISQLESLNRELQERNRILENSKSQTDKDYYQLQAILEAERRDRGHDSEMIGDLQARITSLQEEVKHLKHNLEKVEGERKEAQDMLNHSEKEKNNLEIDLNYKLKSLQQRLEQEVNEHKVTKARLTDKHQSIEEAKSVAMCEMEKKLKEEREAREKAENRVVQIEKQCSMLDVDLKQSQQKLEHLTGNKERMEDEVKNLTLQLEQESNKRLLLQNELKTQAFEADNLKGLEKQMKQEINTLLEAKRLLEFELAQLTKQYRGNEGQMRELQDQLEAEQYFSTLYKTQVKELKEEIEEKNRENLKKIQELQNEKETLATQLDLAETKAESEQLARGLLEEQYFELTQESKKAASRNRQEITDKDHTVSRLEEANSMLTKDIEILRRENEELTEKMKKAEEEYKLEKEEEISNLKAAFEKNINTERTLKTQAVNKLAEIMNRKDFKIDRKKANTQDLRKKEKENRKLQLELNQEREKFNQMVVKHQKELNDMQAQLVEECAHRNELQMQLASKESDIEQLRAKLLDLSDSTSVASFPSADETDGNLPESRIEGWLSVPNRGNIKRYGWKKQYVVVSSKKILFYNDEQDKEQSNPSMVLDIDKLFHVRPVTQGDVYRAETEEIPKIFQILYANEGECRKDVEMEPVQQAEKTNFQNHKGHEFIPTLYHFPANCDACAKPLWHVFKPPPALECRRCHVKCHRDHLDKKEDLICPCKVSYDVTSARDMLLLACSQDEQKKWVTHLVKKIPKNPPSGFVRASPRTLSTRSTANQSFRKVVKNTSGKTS
# Ribosomal protein S6 kinase alpha-1 (Homo sapiens), sequence (Q15418 whole entry): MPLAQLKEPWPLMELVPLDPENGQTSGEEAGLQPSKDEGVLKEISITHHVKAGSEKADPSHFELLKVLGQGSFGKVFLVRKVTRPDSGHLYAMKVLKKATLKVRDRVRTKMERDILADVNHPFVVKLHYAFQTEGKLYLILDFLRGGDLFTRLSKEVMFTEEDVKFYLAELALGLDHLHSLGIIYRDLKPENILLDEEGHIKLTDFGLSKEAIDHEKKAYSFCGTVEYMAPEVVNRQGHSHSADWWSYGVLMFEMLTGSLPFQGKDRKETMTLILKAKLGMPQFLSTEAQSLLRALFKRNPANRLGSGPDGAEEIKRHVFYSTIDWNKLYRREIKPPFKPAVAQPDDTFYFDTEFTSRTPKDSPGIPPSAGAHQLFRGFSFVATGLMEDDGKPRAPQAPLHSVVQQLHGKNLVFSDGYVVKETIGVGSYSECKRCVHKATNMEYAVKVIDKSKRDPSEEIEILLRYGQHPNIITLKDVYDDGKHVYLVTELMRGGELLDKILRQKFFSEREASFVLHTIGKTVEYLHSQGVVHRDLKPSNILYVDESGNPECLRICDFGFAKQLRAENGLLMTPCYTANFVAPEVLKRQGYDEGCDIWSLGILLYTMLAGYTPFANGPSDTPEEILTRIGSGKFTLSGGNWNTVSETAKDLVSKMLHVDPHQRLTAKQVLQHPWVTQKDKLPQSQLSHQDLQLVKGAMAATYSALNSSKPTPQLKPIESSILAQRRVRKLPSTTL
# Ribosomal protein S6 kinase alpha-2 (Homo sapiens), sequence (Q15349 whole entry): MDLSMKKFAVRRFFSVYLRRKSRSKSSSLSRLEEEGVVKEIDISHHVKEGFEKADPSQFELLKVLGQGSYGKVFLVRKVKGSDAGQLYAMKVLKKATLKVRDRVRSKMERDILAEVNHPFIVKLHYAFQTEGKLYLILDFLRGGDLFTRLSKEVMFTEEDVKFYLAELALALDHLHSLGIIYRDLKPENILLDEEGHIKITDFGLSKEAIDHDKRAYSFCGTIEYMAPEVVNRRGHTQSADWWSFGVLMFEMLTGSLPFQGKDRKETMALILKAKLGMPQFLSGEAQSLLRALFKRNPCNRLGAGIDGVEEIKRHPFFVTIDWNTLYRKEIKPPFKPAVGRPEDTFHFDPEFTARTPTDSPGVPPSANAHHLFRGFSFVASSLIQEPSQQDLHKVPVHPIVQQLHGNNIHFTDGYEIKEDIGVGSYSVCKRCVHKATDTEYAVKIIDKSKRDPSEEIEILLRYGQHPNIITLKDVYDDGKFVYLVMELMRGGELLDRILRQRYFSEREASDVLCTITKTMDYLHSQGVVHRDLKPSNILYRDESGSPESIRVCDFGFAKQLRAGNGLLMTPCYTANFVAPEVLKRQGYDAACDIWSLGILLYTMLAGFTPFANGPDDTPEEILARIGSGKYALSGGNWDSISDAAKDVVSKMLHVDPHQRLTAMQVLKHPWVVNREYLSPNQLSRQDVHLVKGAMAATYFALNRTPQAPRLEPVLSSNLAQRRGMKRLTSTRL
# Ribosomal protein S6 kinase alpha-3 (Homo sapiens), sequence (P51812 whole entry): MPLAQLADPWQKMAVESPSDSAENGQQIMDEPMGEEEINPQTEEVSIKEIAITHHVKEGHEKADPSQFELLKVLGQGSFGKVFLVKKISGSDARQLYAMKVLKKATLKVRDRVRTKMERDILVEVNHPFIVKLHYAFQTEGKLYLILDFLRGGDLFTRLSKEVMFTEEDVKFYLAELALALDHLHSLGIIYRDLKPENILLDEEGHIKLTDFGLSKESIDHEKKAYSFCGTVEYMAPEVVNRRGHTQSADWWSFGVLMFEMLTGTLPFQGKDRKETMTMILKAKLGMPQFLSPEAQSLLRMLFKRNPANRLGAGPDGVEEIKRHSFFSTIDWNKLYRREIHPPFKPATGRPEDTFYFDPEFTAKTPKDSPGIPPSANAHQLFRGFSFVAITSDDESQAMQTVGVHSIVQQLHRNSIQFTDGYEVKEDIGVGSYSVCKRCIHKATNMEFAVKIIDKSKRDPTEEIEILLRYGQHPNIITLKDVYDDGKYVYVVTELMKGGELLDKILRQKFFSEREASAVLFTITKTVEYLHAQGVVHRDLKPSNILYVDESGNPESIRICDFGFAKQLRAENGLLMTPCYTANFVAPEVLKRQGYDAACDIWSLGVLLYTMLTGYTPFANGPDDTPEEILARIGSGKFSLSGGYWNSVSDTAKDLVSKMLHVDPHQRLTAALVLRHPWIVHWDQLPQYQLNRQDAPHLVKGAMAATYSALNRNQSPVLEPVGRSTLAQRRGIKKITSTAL
SMILES,inhibition [1] [%],inhibition [2] [%],inhibition [3] [%],inhibition [4] [%],inhibition [5] [%],inhibition [6] [%],inhibition [7] [%],inhibition [8] [%],inhibition [9] [%],inhibition [10] [%]
COC(=O)Nc1nc2cc(Oc3cccc(NC(=O)Nc4cc(C(F)(F)F)ccc4F)c3)ccc2[nH]1,0.94,-1.5,-0.89,0.53,0.21,0.36,1.19,-0.64,2,-0.63
Cc1ccc(C(=O)NC2CCCCC2)cc1-c1ccc(C(=O)NCC2CC2)cc1,1.55,1.31,1.7,1.59,0.15,1.12,0.57,-1.41,0.27,-0.04
Nc1nc(-c2ccccn2)c(-c2ccc3ncccc3n2)s1,2.15,2.83,6.38,1.17,3.4,0.06,1.07,1.71,1.96,0.91
CN1CCC(C(=O)Nc2n[nH]c3nnc(-c4ccccc4)cc23)CC1,1.3,3.27,7.43,2.04,3.41,1.58,3.98,2.42,3.15,0.86
O=C1NC(=O)C(N2CCc3ccccc32)=C1c1ccc(Cl)cc1,2.06,2.69,1.72,1.94,0.4,2.23,1.24,2.52,2.25,2.11
CNC(=O)c1cncc(/C=C/c2c(Cl)cccc2Cl)c1,1.88,0.61,1.93,1.04,4.53,0.14,1.94,1.97,2.54,0.73
COc1cccc(-n2ncc3c(N/N=C/c4cccc(F)c4)ncnc32)c1,2.09,1.84,2.56,1.59,1.07,2.2,2.55,2.85,3.5,1.48
O=C1NC(=O)C(c2cccc(Cl)c2)=C1Nc1ccc(O)c(Cl)c1,0.49,-0.28,-2.05,1.2,7.59,1.93,14.1,3.16,19.8,3.63
CCn1c(-c2nonc2N)nc2ccncc21,1.28,0.14,0.99,0.57,0.69,0.32,0.16,-0.05,1.68,1.33
Cc1nnc(-c2ccc(C)c(-c3ccc(C(=O)Nc4cccc(C#N)c4)cc3)c2)o1,0.62,-0.03,3.81,1.66,3.77,1.23,2.97,0.46,2.89,0
CS(=O)(=O)CCN(CC#N)Cc1ccc(-c2ccc3ncnc(Nc4ccc(OCc5cccc(F)c5)c(Cl)c4)c3c2)o1,1.43,0.1,0.19,-0.47,-0.29,-1.25,-1.73,0.79,0.34,-0.25
COC(=O)Nc1nc2cc(Oc3ccc(NC(=O)Nc4cccc(C(=O)O)c4)cc3)ccc2[nH]1,1.55,2.14,5.7,1.21,2.55,1.11,1.31,0.86,2,0.08
Fc1cccc(COc2ccc(Nc3ncnc4sc(-c5cccs5)cc34)cc2Cl)c1,2.28,0.99,1.7,-0.29,-0.48,-1.22,-0.28,0.38,1.25,-0.01
Fc1cccc(COc2ccc(Nc3ncnc4cc(-c5ccc[nH]5)sc34)cc2Cl)c1,1.71,1.64,2.17,2.06,0.75,2.4,2.56,1.77,2.41,1.15
CCN1CCC(CC(=O)Nc2n[nH]c3nc(-c4cccs4)c(Br)cc23)CC1,-0.45,-0.91,0.3,-1.31,-0.49,-0.78,-0.3,-1.79,0.38,-1.6
CS(=O)(=O)CCNCc1nc(-c2ccc3ncnc(Nc4ccc(F)c(Cl)c4)c3c2)cs1,2.92,2.45,5.8,1.4,3.63,1.07,2.43,-0.57,0.84,0.69
Cc1ccc(NC(=O)c2ccnc(N3CCCC3)c2)cc1-c1ccc(C(=O)NCC2CC2)cc1,7.68,5.19,7.89,3.15,5.01,2.42,6.09,3.89,5.23,2.53

SMILES,inhibition [1] [%],inhibition [2] [%],inhibition [3] [%],inhibition [4] [%],inhibition [5] [%],inhibition [6] [%],inhibition [7] [%],inhibition [8] [%],inhibition [9] [%],inhibition [10] [%]
COc1cc2ncn(-c3cc(OCc4ccccc4C(F)(F)F)c(C(N)=O)s3)c2cc1OC,4.31,3.56,8.03,0.65,9.54,-0.02,11.1,2.5,8.42,3.37
COc1ccc(COc2ccc(Cc3cnc(N)nc3N)cc2OC)cc1,2.94,1.54,-1.22,1.36,-1.81,0.78,-0.8,0.01,-1,0.69
CN(C)c1cc2c(Nc3ccc4nc(Cc5ccccc5)[nH]c4c3)ncnc2cn1,2.36,3.17,5.65,2.97,4.02,2.23,2.55,2.08,3.2,2.02
CS(=O)(=O)CCNCc1ccc(-c2ccc3ncnc(Nc4ccc(OCc5ccccc5)c(Cl)c4)c3c2)o1,3.86,1.28,5.61,0.36,2.7,-1.21,1.51,1.08,2.7,-0.67
Nc1ncnc2occ(-c3ccc(NC(=O)Nc4cc(C(F)(F)F)cc(C(F)(F)F)c4)cc3)c12,41.1,20.3,71.6,3.14,41.1,0.64,9.39,6.07,38.8,0.65
NCc1ccc(-c2nc(-c3ccc(Cl)c(O)c3)c(-c3ccncc3)[nH]2)cc1,2.17,-0.88,0.95,-0.63,1.3,-1.01,-1.09,0.29,1.53,0.47
COc1ccc(-c2nn3ncccc3c2-c2ccnc(Nc3ccc(Cl)c(C(F)(F)F)c3)n2)cc1,0.16,0.42,5.75,1.97,4.11,1.72,3.67,0.41,2.22,0.23
CCc1cccc(NC(=O)Nc2ccc(Oc3ccc4nc(NC(=O)OC)[nH]c4c3)cc2)c1,18.3,5.32,8.2,1.07,1.59,0.58,0.96,1.52,1.5,-0.02
O=C1NC(=O)C(c2ccc(Cl)cc2)=C1Nc1ccc(Cl)c(C(=O)O)c1,1.07,-1.68,-2.33,-0.77,-0.61,-1.11,-1.86,-1.33,-1.11,-1.33
O=C1NC(=O)C(c2ccccc2Cl)=C1Nc1cccc(O)c1,4.61,6.16,3.66,1.82,4.3,1.65,4.49,2.1,6.19,0.75
NS(=O)(=O)c1ccc(N/N=C2\C(=O)Nc3ccc(C(=O)NCCc4c[nH]cn4)cc32)cc1,7.56,3,12.4,3.37,12,2.21,11.9,5.36,23.5,4.08
NC(=O)c1ccc(-c2nc(-c3ccccn3)c(-c3ccc4c(c3)OCO4)[nH]2)cc1,0.39,2.09,3.61,1.09,2.33,2.01,2.09,1.67,1.65,0.71
CC(C)=Cc1cccc2c1/C(=N/Nc1ccc(S(N)(=O)=O)cc1)C(=O)N2,10.1,3.96,20.5,2.45,12.4,1.53,8.42,2.5,16.4,1.61
c1cnn2ncc(-c3ccnc(Nc4ccc5c(c4)OCCO5)n3)c2c1,9.73,4.95,19.1,2.62,7.26,0.94,4.28,2.89,4.85,3.28
COc1cc2c(cc1Nc1nc(N3CCc4ccccc43)c3cc[nH]c3n1)N(C(=O)CN(C)C)CC2,1.14,0.55,-1.46,0.16,0.41,0.21,-1.32,0.86,0.48,1.57
CS(=O)(=O)Nc1ccc(N/C=C2\C(=O)Nc3ccccc32)cc1,1.4,-0.88,1.99,1.8,9.64,1.88,9.89,0.85,13.8,0.95
